These results are taken from paper PMC4552634, “A New Set of Chemical Starting Points with Plasmodium falciparum Transmission-Blocking Potential for Antimalarial Drug Discovery” (PLoS ONE, 2015).

This assay has as its system P. falciparum stage V gametocytes. The arrangement: BacTiter-Glo ATP luminescence viability of purified stage V gametocytes in 384-well plates, per cent inhibition versus DMSO. The settings on record: 48 h, 5 µM, inhibitor.

Like-named read-outs stand apart in the source and are kept apart here. In all, about 13,000 compounds went through this assay and about 3,200 (25%) showed an effect of 50% or more. This is one part of the list.

In general, % Inhibition refers to the change of the read-out against control, counted positive when it falls. On to `COc1ccc2nc(C)cc(Nc3ccc(Oc4ccc(Br)c5ccccc45)c(Cl)c3)c2c1` [TCMDC-124238], for which the “% Inhibition” value was 12.09%.

As to `Cc1n[nH]c(C)c1C1CCN(CC2CCC(NC(=O)/C=C/c3ccc(Cl)c(Cl)c3)CC2)CC1` (stereo not drawn) [TCMDC-139624], the “% Inhibition” value is listed as 34.25%. As for `COc1ccc2nccc([C@@H](O)CN3CCC(NC(=O)c4ccc5cc[nH]c5c4)CC3)c2c1` [TCMDC-140743], the “% Inhibition” value is recorded as -6.563%. Same read-out and setting: the figure for `N#Cc1cccc(-c2cccc(C(=O)NC3CCC(CCN4CCc5ccc(C#N)cc5CC4)CC3)c2)c1` (stereo not drawn) [TCMDC-139681] is -20.07%; for `CCN(CCN(C)C)Cc1ccc(-c2ccc(NS(=O)(=O)c3cccc4cccnc34)cc2)cc1` [TCMDC-136600] it is 46.29%; for `Cn1c(C2CC3CCC(C2)N3CC2CCC(NC(=O)/C=C/c3ccc(Cl)c(Cl)c3)CC2)nc2ccccc21` (stereo not drawn) [TCMDC-140342] it is -2.342%. Still for that read-out and setting: in the case of `Cc1cccc(Nc2nccc(Nc3cccc(C(=O)NCCN4CCOCC4)c3)n2)c1` [TCMDC-124774] it was -4.453%. The same measure, in the same setting: in the case of `Cc1sc2nc(CN3CCCC3)nc(-n3c(NCCO)nc4ccccc43)c2c1C` [TCMDC-124811] it was 45.04%; in that of `CCn1c(SCC(=O)Nc2cc(C(F)(F)F)ccc2Cl)nc2ccccc2c1=O` [TCMDC-125426], 3.057%; in that of `COc1ccc(CNCCCCCCNCc2ccc(OC)c3ccccc23)c2ccccc12` [TCMDC-137631], 111.4%. On to `CCc1ccc(-c2nc3cc(NC(=O)c4cc([N+](=O)[O-])cc([N+](=O)[O-])c4)ccc3o2)cc1` [TCMDC-124220], for which the “% Inhibition” value was -7.299%. Consider `CC[C@H]1CN2CC[C@H]1C[C@H]2[C@H](O)c1cc(-c2ccc(OC(F)(F)F)cc2)nc2ccc(OC)cc12` [TCMDC-141214], for which the “% Inhibition” value worked out at 67.8%. The same measure, in the same setting: in the case of `CNC(=O)COC(=O)c1c2c(nc3ccccc13)C(=Cc1ccc3c(c1)OCO3)CCC2` [TCMDC-123900] it was 4.246%; in that of `CC(C)Nc1nc(NCCc2cnc[nH]2)nc(Nc2ccc(Oc3ccccc3)cc2)n1` [TCMDC-139746], -7.765%.

Take `COc1cc(Nc2nccc(N3CCC(NC(=O)C4COc5ccccc5O4)C3)n2)cc(OC)c1OC` (stereo not drawn) [TCMDC-133625]: the “% Inhibition” value was -0.8923%.

Turning to `Cc1cccc(C(=O)Nc2ccnc(N3CCC(N(C)Cc4cccc(C#N)c4)CC3)c2)c1` [TCMDC-134973], the “% Inhibition” value was found to be -4.566%. Still for that read-out and setting: in the case of `CCCc1ccccc1OCC(O)CN(C1CCCC1)C1CCCC1` (stereo not drawn) [TCMDC-131423] it was -5.815%. Same read-out and setting: in the case of `CCc1ccc(CN2CCC(CNC(=O)c3cc(-c4cccc(C(F)(F)F)c4)cs3)C2)cc1` (stereo not drawn) [TCMDC-134430] it was 102.1%.

Take `CN(C)S(=O)(=O)c1ccc(Nc2nc(NCCC3C=NC=N3)nc3cc[nH]c(=O)c23)cc1` (stereo not drawn) [TCMDC-135045]: the “% Inhibition” value was -6.172%. Regarding `CN1CC[C@@H](Oc2cc(NC(=O)Nc3ccccc3Br)ccc2Cl)C1` [TCMDC-136144], the “% Inhibition” value stood at 79.19%. With `CCCNCc1ccc(-c2ccc(CN(CCOC)C(=O)c3ccco3)cc2)nc1` [TCMDC-141535], the “% Inhibition” value amounted to 89.84%.

Take `O=C(Nc1cccc(C2=NCCCN2)c1)Nc1cccc(C2=NCCCN2)c1` [TCMDC-137203]: the “% Inhibition” value came out at -4.824%.

For the compound `O=C(Cc1cccc(OCCCN(Cc2cccc(C(F)(F)F)c2Cl)CC(c2ccccc2)c2ccccc2)c1)NCc1ccco1` [TCMDC-141563], the “% Inhibition” value came to 90.42%. Still for that read-out and setting: in the case of `COc1ccc2nccc(N3CCC(O)(CCNCc4ccc5c(n4)NC(=O)CS5)CC3)c2n1` [TCMDC-134553] it was -13.65%.

Take `O=c1cc(NCCCNC2CCc3ccc(Cl)cc32)[nH]c2ccccc12` (stereo not drawn) [TCMDC-139365]: the “% Inhibition” value is on record as 84.72%.

Regarding `NC(N)=NC(=O)Nc1cc(Cl)c(Cl)c(C(F)(F)F)c1` [TCMDC-137511], the “% Inhibition” value is reported as -11.78%.

With `CCC[C@@H]([C@@H](CC(C)C)C(=O)N[C@@H](CCCCNC(=O)OCc1ccccc1)C(=O)Nc1ncccn1)N(O)C=O` [TCMDC-137323], the “% Inhibition” value was 42.47%.

Consider `Cc1ccc2nc(C)cc(N/N=C/c3ccc([N+](=O)[O-])o3)c2c1` [TCMDC-142035], for which the “% Inhibition” value stood at 56.06%. In the case of `COc1cccc(-c2cc(C(=O)Nc3ccc4nc(-c5ccccc5)[nH]c4c3)[nH]n2)c1` [TCMDC-134319], the “% Inhibition” value is 8.642%. Turning to `O=C(CCc1ccc(Cl)cc1Cl)NC1CCC(CN2CCC(c3c[nH]c4ccccc34)CC2)CC1` (stereo not drawn) [TCMDC-140262], where the note is “% Inhibition”, the “% Inhibition” value was -48.76%. For the compound `Clc1ccc(CNC2CCN(CC3CCCCC3)CC2)cc1` [TCMDC-141658], the “% Inhibition” value came out at -44.47%. In the case of `O=C(CCc1ccc(Cl)cc1Cl)NC1CCC(CN2CCC(c3c[nH]c4ccccc34)CC2)CC1` (stereo not drawn) [TCMDC-140296], the “% Inhibition” value (% Inhibition) is recorded as -15.31%. For `CCCN1CCN(c2ccccc2NS(=O)(=O)c2ccc(C(=O)Nc3ccc(Cl)cc3)cc2)CC1` [TCMDC-136350], the “% Inhibition” value turned out to be 1.888%. On to `CC(C)(C)C1CC(=O)CC2C(=O)N(c3ccc(Br)cc3)C(=O)C21` (stereo not drawn) [TCMDC-139130], for which the “% Inhibition” value is -4.164%. Still for that read-out and setting: the figure for `CC(Cc1ccc(NC(=O)CCCc2ccccc2)cc1)NCCc1cccc(Cl)c1` (stereo not drawn) [TCMDC-139883] is 22.17%; for `COc1cc(-c2cc(-c3ccc(OCCN(C)C)cc3)[nH]c2-c2ccncc2)ccc1Cl` [TCMDC-141251] it is -2.677%. `COCCN1CCC(C(=O)NCC(C)(C)c2nc(-c3ccc(Br)c(O)c3)c(-c3ccncc3)[nH]2)CC1` [TCMDC-140792]: the “% Inhibition” value is 8.912%. Consider `CC(=O)Nc1cccc(CNCc2ccc(-c3cnc(N4CCCC(C)(C)C4)nc3)cc2)c1` [TCMDC-133549], for which the “% Inhibition” value is -38.45%. Same read-out and setting: the figure for `O=C(Nc1cccc(-c2nn3ccccc3c2-c2ccnc(Nc3cccc(F)c3)n2)c1)C1CCCCC1` [TCMDC-135770] is -93.68%; for `CCCc1cc(NCC)nc(Nc2ccc(C)cc2)n1` [TCMDC-134013] it is -22.6%. In the case of `CC(Oc1c(C2CCN(CCCCNC(=O)c3ccc(-c4ccc(Cl)cc4)cc3)CC2)ccc2c1CCCC2)C(N)=O` (stereo not drawn) [TCMDC-134653], the “% Inhibition” value is listed as 65.96%.

For the compound `Cc1ccccc1C1CCN(C2CCC(NC(=O)/C=C/c3cccc(Cl)c3Cl)CC2)CC1` (stereo not drawn) [TCMDC-133519], the “% Inhibition” value was -94.66%.

`Cc1cccc2nc(-c3ccc(-c4cccc(NC(=O)Nc5ccc(Cl)cc5)c4)s3)[nH]c12` [TCMDC-133175]: the “% Inhibition” value is 74.56%. On the same count and under the same terms, in the case of `CC(C)c1cn2c3c(cc(C(=O)N[C@@H](Cc4ccccc4)[C@H](O)CNC4CCOCC4)cc13)N(C)S(=O)(=O)CC2` [TCMDC-135535] it was 2.441%.

Take `NC(=O)COc1c(C2CCN(CCCCNC(=O)c3ccc(-c4ccc(Cl)cc4)c(O)c3)CC2)ccc2c1CCCC2` [TCMDC-133379]: the “% Inhibition” value came out at 84.67%. The same measure, in the same setting: in the case of `OCc1ccc2nc3c(cc2c1)-c1cccc2cccc-3c12` [TCMDC-137756] it was 2.597%. On the same count and under the same terms, in the case of `Cc1c(CCC#N)c(NCc2ccccc2)n2c(nc3ccccc32)c1C#N` [TCMDC-123759] it was 74.35%. The same measure, in the same setting: in the case of `NCc1ccc(CNCc2ccc(-c3ccc(-c4nc5cc(C(F)(F)F)ccc5[nH]4)s3)cc2)cc1.O=C(O)C(F)(F)F` [TCMDC-132814] it was 75.71%.
